Source: the supplement of paper PMC4206461
A number with no mark means an inactive call.

tested on: Pseudomonas aeruginosa PA14 wild type; assay: respiration area under curve with compound as sole nitrogen source, 24 h (OmniLog AUC (arbitrary units)); higher = more respiration / better utilisation as nitrogen source, active = 2000 or more
Experimental: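 Biolog Phenotype MicroArray plates PM6-PM8: each di/tripeptide is the sole nitrogen source (IF-0 medium with succinate/ferric citrate and dye mix A). Tetrazolium reduction was read in the OmniLog every 15 min for 24 h at 37°C and summarised as area under the respiration curve (arbitrary units). The paper counts values below 2000 as no respiration and above 8000 as solid respiration. Replicate datasets are averaged.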

Row | Structure (SMILES) | respiration area under curve
1 | N[C@@H](CCC(=O)O)C(=O)N[C@@H](Cc1c[nH]c2ccccc12)C(=O)O (plate: PM6) | 2740 (active)
2 | NC(=O)CC[C@H](NC(=O)[C@@H](N)CC(=O)O)C(=O)O (plate: PM8) | 9700 (active)
3 | CC(C)[C@H](NC(=O)[C@@H](N)CC(N)=O)C(=O)O (plate: PM6) | 7030 (active)
4 | NC(=O)CC[C@H](NC(=O)[C@@H](N)CCC(N)=O)C(=O)O (plate: PM6) | 8430 (active)
5 | NC(CO)C(=O)NC(CCC(=O)O)C(=O)O (centres undefined) (plate: PM8) | 5470 (active)
6 | N[C@@H](CCC(=O)O)C(=O)N[C@@H](CC(=O)O)C(=O)O (plate: PM6) | 12
7 | N[C@@H](Cc1c[nH]c2ccccc12)C(=O)N[C@@H](CC(=O)O)C(=O)O (plate: PM7) | 446
8 | CC[C@H](C)[C@H](N)C(=O)N[C@@H](CCCN=C(N)N)C(=O)O (plate: PM6) | 9480 (active)
9 | N[C@@H](Cc1ccccc1)C(=O)N1CCC[C@H]1C(=O)O (plate: PM7) | 11400 (active)
10 | C[C@H](N)C(=O)N[C@@H](C)C(=O)N[C@@H](C)C(=O)O (plate: PM8) | 10400 (active)
11 | CC[C@H](C)[C@H](N)C(=O)N[C@@H](CCC(N)=O)C(=O)O (plate: PM6) | 7450 (active)
12 | CC(C)C[C@H](NC(=O)CN)C(=O)O (plate: PM6) | 1880
13 | CC(C)[C@H](N)C(=O)N[C@@H](Cc1ccc(O)cc1)C(=O)O (plate: PM7) | 8020 (active)
14 | C[C@H](N)C(=O)N[C@@H](CCCN=C(N)N)C(=O)O (plate: PM6) | 10100 (active)
